Measured values taken from PubChem BioAssay (EPA / NIEHS).
Calls of active or inactive are those of the source. The calls were made as follows: active = hit-call score of the fitted dose curve at least 0.9, where 1 is the maximum; inactive = score below 0.9.

What follows are compounds tested on Collagen I, COL1A1 (gene 1277) (assay: BSK_MyoF_CollagenI: BioMAP Diversity Plus: MyoF Assay for Collagen I Biomarker Activity (AID 2284238)). Conditions: primary human lung fibroblasts.
Procedure: BSK_MyoF is a cell-based, multiplexed-readout assay that uses lung fibroblasts, […], with measurements taken at 24 hours after chemical dosing in a microplate: 96-well plate.BSK_MyoF_CollagenI is an assay component measured in the BSK_MyoF assay. It measures Collagen I antibody related to regulation of gene expression using ELISA technology.Data from the assay component BSK_MyoF_CollagenI was analyzed at the endpoint, BSK_MyoF_CollagenI, in the positive analysis fitting direction relative to DMSO as the negative control and baseline of activity. Using a type of binding reporter, gain or loss-of-signal activity can be used to understand protein changes. To generalize the intended target to other relatable targets, this assay endpoint is annotated to the 'cell adhesion molecules' intended target family, where the subfamily is 'collagen'.
The levels of cell surface (or secreted, indicated by the prefix "s") biomarker endpoints were measured by ELISA. Overt cytotoxicity to cells in confluent adherent cultures (all systems other than the BT system) was assessed by measuring total protein levels using sulforhodamine B (SRB) staining in parallel cultures at the time of biomarker measurements, indicated as SRB endpoints. For proliferation assays for adherent cell types, individual cell types are cultured at sub-confluence and relative cell numbers quantified by SRB staining at time points optimized for each system (48 h: 3C and CASM3C systems; 72 h: BT and HDF3CGF systems; 96 h: SAg system). SRB was performed by staining cells with 0.1% SRB after fixation with 10% TCA and reading wells at 560 nm.Viability and proliferation of PBMC (T cells) was quantified by Alamar Blue reduction for the SAg and BT systems. For PBMC viability (referred to as PBMC Cytotoxicity within the assay endpoint names), cells were plated (75,000/well in a 96-well plate) and then chemical samples added for 1 h before addition of activators, SEB and TSST-1 (20 ng/mL final concentration each). Cells were incubated for 90 h. Then, Alamar Blue (20 uL/well) (Invitrogen, Cat DAL1100) was added for 6 h, and the plates were read with a fluorescence microplate reader at 546/580 nm (excitation/emission). For PBMC proliferation, cells were plated and activated as above but incubated for only 16 h prior to addition of Alamar Blue. Plates were read after 6 h.
`O=C1OC2(c3ccccc31)c1ccc(O)c(Br)c1Oc1c2ccc(O)c1Br` was tested, and the outcome was “inactive”. For `C=C(C)C(=O)OCC(CC)(COC(=O)C(=C)C)COC(=O)C(=C)C`, the AC50 was 10.2 µM (active). `O=C1c2ccccc2C(=O)c2c(O)ccc(O)c21` was tested, and the outcome was “inactive”. In the case of `C=C(C)[C@H]1CC=C(C)C(=O)C1`, the outcome is reported as “inactive”. `c1ccc(Oc2ccccc2)cc1` was tested, and the outcome was “inactive”. For `Oc1c(Cl)cc(Cl)c(Cl)c1Cc1c(O)c(Cl)cc(Cl)c1Cl`, the AC50 was 0.215 µM (active). `c1ccc(CCc2ccccc2)cc1` was tested, and the AC50 was 31.9 µM (active). `CN(c1nccc(=O)[nH]1)C1CCN(c2nc3ccccc3n2Cc2ccc(F)cc2)CC1` was tested, and the outcome was “inactive”. With `CC(C)(C)CC(C)(C)c1ccc(OCCOCC[N+](C)(C)Cc2ccccc2)cc1` the AC50 was 5 µM (active). With `CCCCN(CCCC)C(=O)N(CCCC)CCCC` the AC50 was 9.53 µM (active). For `CCC(C)c1cc([N+](=O)[O-])cc([N+](=O)[O-])c1OC(=O)OC(C)C` (stereo not drawn), the AC50 was 2.66 µM (active). With `C[C@@H]1CCN(C(=O)[C@H](CCCN=C(N)N)NS(=O)(=O)c2cccc3c2NC[C@H](C)C3)[C@@H](C(=O)O)C1` the outcome was “inactive”. With `C=C(C)C(=O)OCCOCCOCCOCCOC(=O)C(=C)C` the outcome was “inactive”. For `Cc1cc(CCC(=O)OCCOCCOCCOC(=O)CCc2cc(C)c(O)c(C(C)(C)C)c2)cc(C(C)(C)C)c1O`, the outcome was “inactive”. For `c1ccc2cc(Nc3ccc(Nc4ccc5ccccc5c4)cc3)ccc2c1`, the outcome was “inactive”. In the case of `CSCCC=O`, the outcome is reported as “inactive”. `IC(I)I` was tested, and the outcome was “inactive”. With `CN(C)C(=O)Nc1ccc(Oc2ccc(Cl)cc2)cc1` the outcome was “inactive”. In the case of `CCCCCC(C=O)=Cc1ccccc1`, the outcome is reported as “inactive”. In the case of `Clc1cc(Cl)c(-c2c(Cl)c(Cl)cc(Cl)c2Cl)cc1Cl`, the AC50 is reported as 2.99 µM (active). `CC(=O)C1(C)CC2=C(CCCC2(C)C)CC1C` (stereo not drawn) was tested, and the AC50 was 24.7 µM (active). In the case of `CC(=O)Nc1ccc(C(=O)CCl)cc1`, the AC50 is reported as 29.5 µM (active). For `C1=CC2C3C=CC(C3)C2C1` (stereo not drawn), the outcome was “inactive”. `C=C(C)C(=O)OCCOCCOCCOC(=O)C(=C)C` was tested, and the outcome was “inactive”. With `O=C1OC[C@H](Cc2cccc(O)c2)[C@H]1Cc1cccc(O)c1` the outcome was “inactive”. With `CC=Cc1ccc(OCC)c(O)c1` the outcome was “inactive”. For `CC(C)(N=C=O)c1cccc(C(C)(C)N=C=O)c1`, the outcome was “inactive”. With `CS(=O)(=O)c1ccc(C2=C(c3ccccc3)C(=O)OC2)cc1` the outcome was “inactive”. For `CCCCCCCCCCCCCCCC(=O)OC/C=C(C)/C=C/C=C(C)/C=C/C1=C(C)CCCC1(C)C`, the outcome was “inactive”. `CC(C=O)Cc1ccc(C(C)(C)C)cc1` (stereo not drawn) was tested, and the outcome was “inactive”. With `COc1ccc(OC)c(N=Nc2c(O)ccc3ccccc23)c1` the outcome was “inactive”. With `COc1cc(Cl)c(OC)cc1N` the outcome was “inactive”. For `CC(=O)c1c(C)c([N+](=O)[O-])c(C(C)(C)C)c([N+](=O)[O-])c1C`, the outcome was “inactive”. In the case of `CCN(CC)C(=O)N(CC)CC`, the outcome is reported as “inactive”. With `COc1ccc(CCN2CCC(Nc3nc4ccccc4n3Cc3ccc(F)cc3)CC2)cc1` the AC50 was 8.62 µM (active). With `CC1(C)C2=CCCC(C)(C)[C@]23CC[C@H]1C3` the AC50 was 30.4 µM (active). With `CCCCOC(=O)CCCCCCCC(=O)OCCCC` the outcome was “inactive”. For `CN(C)C(=S)SC(=S)N(C)C`, the outcome was “inactive”.
